# Data reported in PubChem BioAssay AID1259374 (The Scripps Research Institute Molecular Screening Center, 2018).
# Screen size: about 650,000 compounds; about 5,900 (0.91%) were called active. Rule as the data show it: active = inhibition above about 50%; inactive = the rest. The entries come from a sample that favours actives as a whole.
# Molecular target: Microphthalmia-associated transcription factor (Homo sapiens) (UniProt O75030)
# Assay: MITF inhibitors, primary screen, biochemical, AlphaScreen, human (AID 1259374);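 also: 0% = vehicle wells with protein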
# Conditions: AlphaScreen MITF homodimerization, bead proximity signal; at 2.6 µM; stronger effect = higher value
# Microphthalmia-associated transcription factor (Homo sapiens), sequence (O75030 whole entry, looked up): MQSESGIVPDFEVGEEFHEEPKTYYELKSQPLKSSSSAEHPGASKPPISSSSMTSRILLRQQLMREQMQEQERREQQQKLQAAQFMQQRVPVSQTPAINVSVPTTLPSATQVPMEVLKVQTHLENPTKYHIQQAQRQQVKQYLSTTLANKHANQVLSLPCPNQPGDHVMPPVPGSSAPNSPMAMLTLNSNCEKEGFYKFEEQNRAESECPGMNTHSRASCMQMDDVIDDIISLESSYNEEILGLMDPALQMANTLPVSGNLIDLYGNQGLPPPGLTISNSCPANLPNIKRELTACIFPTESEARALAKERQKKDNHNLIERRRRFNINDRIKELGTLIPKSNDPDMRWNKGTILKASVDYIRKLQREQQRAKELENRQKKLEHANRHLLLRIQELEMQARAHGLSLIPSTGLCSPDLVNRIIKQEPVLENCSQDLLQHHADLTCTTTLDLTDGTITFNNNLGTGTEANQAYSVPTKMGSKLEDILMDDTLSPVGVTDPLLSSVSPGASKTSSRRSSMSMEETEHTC
row,Compound,inhibition
1,c1cncc(CCNc2ccc3ncc(-c4cccc5ccccc45)n3n2)c1,-3.61% (inactive)
2,COc1ccccc1NC(=O)c1ccc(N2CC3CC(C2)c2cccc(=O)n2C3)c(NC(=O)c2cccnc2)c1 (centres undefined),-6.03% (inactive)
3,Cc1nc(NC(=O)c2ccoc2C)sc1C,1.06% (inactive)
4,CC(c1ccccn1)N(CCN(C)C)C(=S)Nc1ccccc1F (centres undefined),58% (active)
5,O=C1N=C(N2CCCC2)S/C1=C/c1ccc(-c2ccccc2[N+](=O)[O-])o1,18.4% (inactive)
6,COc1cc(/C=C/C(=O)OCC(N)=O)ccc1OCC#N,6.64% (inactive)
7,Oc1c(C(Nc2ccccn2)c2ccc(OC(F)F)cc2)ccc2cccnc12 (centres undefined),12.2% (inactive)
8,O=C(CNCCC1=CCCCC1)Nc1ccc(N2CCCC2)cc1,10.5% (inactive)
9,CC(C)(C)NCC(=O)Nc1c2c(nc3ccccc13)N(Cc1ccccc1)CC2,63.8% (active)
10,Cc1c(C(=O)Nc2ccc(F)cc2)sc2ncnc(N3CCc4ccccc4C3)c12,-2.5% (inactive)
11,Cc1ccccc1NC(=O)C(=O)N1CCCCC1,-9.16% (inactive)
12,CC(=O)NC(c1ccccc1)c1ccc2cccnc2c1O (centres undefined),54.5% (active)
13,Cc1ccc(OCCOCCN2CCN(C)CC2)c(Br)c1,42.5% (inactive)
14,CC(=O)NC1(c2ccccc2)CCN(C(=O)N(c2ccccc2)c2ccccc2)CC1,-5.46% (inactive)
15,O=C(c1ccccc1F)N1CCN(C2CCCC2)CC1,29.8% (inactive)
16,COc1ccc(NC(=O)c2cc(C3CC3)on2)cc1,-14% (inactive)
17,c1ccc(-c2ccccc2OCCNCCN2CCOCC2)cc1,58.3% (active)
18,COc1cc(/C=C(/C#N)C(N)=S)c(Br)cc1O,24.1% (inactive)
19,COc1ccc(-c2noc(=O)n2CC(=O)N(c2ccccc2)c2ccccc2)cc1,2.22% (inactive)
20,COc1cc([N+](=O)[O-])cc([N+](=O)[O-])c1NC(=O)N1CCOCC1,11.6% (inactive)
21,COc1ccc(-n2nc(C(=O)N3CCC(C(N)=O)CC3)c3ccccc3c2=O)c(OC)c1,11.6% (inactive)
22,Cc1noc(C)c1S(=O)(=O)N1CCN(Cc2nc3ccccc3n2C)CC1,8.13% (inactive)
23,Cc1c(Cl)cccc1NC(=S)NCC(c1cccnc1)N1CCOCC1 (centres undefined),7.47% (inactive)
24,Cn1c(CC(=O)NNC(=O)CNC(=O)c2ccc(Br)cc2)nc2ccccc21,8.22% (inactive)

row,Compound,inhibition
1,CCOc1ccc(-c2ncnn2-c2sc3c(c2C#N)CCCC3)cc1,-3.27% (inactive)
2,Cc1cc(C)c(NS(=O)(=O)c2ccc3c(c2)n(C)c(=O)c(=O)n3C)c(C)c1,4.25% (inactive)
3,Cc1ccc(CNC(=O)Cn2ncc3c2-c2ccccc2OC3)cc1,4.23% (inactive)
4,CCC(C)NCC(=O)Nc1cccc(C)c1C (centres undefined),-0.21% (inactive)
5,CCOc1cc(/C=N/NC(=O)CC(=O)NCC(C)C)ccc1O,14.6% (inactive)
6,O=C(c1ccc2c(c1)C(=O)N(Cc1cccnc1)C2=O)c1ccc2c(c1)C(=O)N(Cc1cccnc1)C2=O,104% (active)
7,c1ccc(Nc2cc(NCc3ccc4c(c3)OCO4)ncn2)cc1,-2.56% (inactive)
8,Cc1ccccc1C(=O)Nc1ccc(S(=O)(=O)NCc2ccccc2)cc1,5.75% (inactive)
9,Cc1ccccc1S(=O)(=O)Cc1ccc(C(=O)NCCCN2CCCCCC2)o1,-6.96% (inactive)
10,COc1cccc(-c2ncnn2-c2sc3c(c2C#N)CCCCC3)c1,63.4% (active)
11,CCOC(=O)c1ccc(N2CCN(c3ccc(F)cc3)CC2)c(NC(=O)Nc2ccc(OC)cc2OC)c1,-1.5% (inactive)
12,COc1cccc(CN2CCN(CCCc3ccccc3)CC2CCO)c1 (centres undefined),69% (active)
13,CNC(=O)c1cc(F)ccc1Nc1cc(Nc2ccc(NC(C)=O)cn2)ncc1C(F)(F)F,1.21% (inactive)
14,COc1cc(-c2cn[nH]c2)ccc1C(=O)NCC(C)c1cccs1 (centres undefined),0.52% (inactive)
15,CSc1nnc(SCc2nc3sc(C(=O)O)c(C)c3c(=O)[nH]2)s1,55.8% (active)
16,COc1ccc(-c2nc(C(=O)NC3CCN(Cc4ccccc4)CC3)cs2)cc1,9.55% (inactive)
17,Cc1cc(C)cc(N(CC(=O)NC2CCCC2)C(=O)CCC(=O)Nc2cc(C)on2)c1,5.39% (inactive)
18,O=C1C(=O)N(Cc2cccnc2)C(c2cccnc2)/C1=C(/O)c1ccccc1 (centres undefined),5.16% (inactive)
19,Fc1cccc(Cl)c1CSc1nnc2ncccn12,-8.92% (inactive)
20,COC(=O)c1ccc(N2CCOCC2)c([N+](=O)[O-])c1,10.3% (inactive)
21,O=C1OCCN1c1ccc(Nc2nccc(-c3cc(N4CCOCC4)cc([N+](=O)[O-])c3)n2)cc1,0.11% (inactive)
22,Cc1ccc(C(C)(C)C)c(OCCCNCCO)c1,18.8% (inactive)
23,Cc1ccc(SCC(=O)NCc2nc(-c3ccc(C)cc3)no2)cc1,-3.11% (inactive)
24,O=C(Nc1cccc(NC(=O)c2ccc(S(=O)(=O)N3CCOCC3)cc2)c1)c1ccc(S(=O)(=O)N2CCOCC2)cc1,-11.6% (inactive)

row,Compound,inhibition
1,CCOC(=O)CSC1=Nc2ccccc2C2=NC(C(C)C)C(=O)N12 (centres undefined),1.69% (inactive)
2,COCCCn1c(SCC(=O)NC2CCCCC2)nnc1-c1ccccc1,8.3% (inactive)
3,O=C(CN1CCCCCC1)N/N=C/c1ccc(Cl)cc1,20% (inactive)
4,C=CCNCCOCCOc1cc(C)ccc1C(C)(C)C,65.6% (active)
5,COc1ccccc1/C=C(/C#N)c1nc2ccccc2[nH]1,11.1% (inactive)
6,Cc1nnc(N2CCC(Cc3ccccc3)CC2)c2ccccc12,66.8% (active)
7,Cc1cccc(NC(=O)c2sc3nc4c(cc3c2N)CCC4)c1C,21.2% (inactive)
8,COCCNc1cc(-c2ccc(F)cc2)nc(C)n1,14.6% (inactive)
9,COc1cc(CN2CCN(Cc3ccc(Cl)cc3)CC2)c([N+](=O)[O-])cc1OC,65.5% (active)
10,CCCCOc1ccccc1OCCCN1CCN(C)CC1,-4.11% (inactive)
11,c1ccc(CN2CCN(Cc3ccco3)CC2)cc1,12.7% (inactive)
12,Cc1ccccc1CC1(C2CCN(C(=O)C(C)C)CC2)NC(=O)N(CCCN(C)C)C1=O (centres undefined),4.98% (inactive)
13,CSc1ccc(CN2CCN(C(=O)c3cccc(F)c3)CC2)cc1,34.1% (inactive)
14,CCCS(=O)(=O)N1CCN(Cc2ccccc2Br)CC1,58.2% (active)
15,CNC(=O)c1ccccc1Nc1cc(Nc2ccc(N3CCOCC3)cc2OC)ncc1F,4.9% (inactive)
16,COc1ccccc1N(C(C)=O)C1C=CS(=O)(=O)C1 (centres undefined),1.71% (inactive)
17,COc1cc(Br)cc(/C=N/NC(=O)c2cc(-c3ccccc3)n[nH]2)c1O,-36.5% (inactive)
18,CNc1ccccc1C(=O)OCc1ccc([N+](=O)[O-])cc1Cl,12.5% (inactive)
19,Cc1cccc(OCCOCCN2CCC(C)CC2)c1C,24.9% (inactive)
20,CC1=C(C(=O)OC2CCCC2)C(c2ccc(C)o2)C2=C(CCCC2=O)N1 (centres undefined),2.33% (inactive)
21,COc1cccc(/C=C(\C#N)c2nc3ccc(C)cc3[nH]2)c1OC,7.46% (inactive)
22,Cc1ccc(C2SCC(=O)N2c2ccc(C)cc2)cc1 (centres undefined),7.57% (inactive)
23,O=S(=O)(c1ccc(Br)c2ccccc12)N1CCN(Cc2ccccc2)CC1,7.47% (inactive)
24,Nc1nccc(-c2ccc3nc(C4COc5ccc(Br)cc5C4)[nH]c3c2)n1 (centres undefined),8.16% (inactive)

row,Compound,inhibition
1,Cc1ccc(NC(=O)C(C)C2Sc3ccccc3NC2=O)c(C)c1 (centres undefined),9.32% (inactive)
2,COc1ccc(C(=O)N/C(=C\c2cccc([N+](=O)[O-])c2)C(=O)NC(CC(C)C)C(=O)O)cc1 (centres undefined),-8.1% (inactive)
3,CCn1cc(C(=O)N[C@H](C)Cn2nnc3ccccc32)c(=O)c2ccc(C)nc21,0.5% (inactive)
4,CCc1ccccc1OCCCN1CCOCC1,38.5% (inactive)
5,Cc1ccc(NC(=O)Nc2nnc(CC(=O)Nc3ccccc3C)s2)cc1C,17.1% (inactive)
6,Cc1cccc(OCCN2CCNCC2)c1C,73.1% (active)
7,CC(C)Nc1cc(N2CCC3(CC2)OCCO3)c2noc3c2c1C(=O)c1ccccc1-3,55.8% (active)
8,COc1cccc(CN2CCN(C(=O)c3ccccc3F)CC2)c1,56.7% (active)
9,O=C(Nc1ccc(C(=O)N2CCCCC2)cc1)c1cccc(I)c1,-4.21% (inactive)
10,O=C(c1ccccc1)c1ccc(OCC(O)CNCC2CCCO2)cc1 (centres undefined),12.1% (inactive)
11,Cc1ccc(N(C(=O)C(C)Oc2ccccc2)C2C=CS(=O)(=O)C2)cc1 (centres undefined),-4% (inactive)
12,COC(=O)c1ccc(NC(=O)/C(=C\c2ccco2)NC(=O)c2ccccc2Cl)cc1,-0.56% (inactive)
13,CN1C(=O)CSC1=Nc1ccc(Cl)c(Cl)c1,-5.98% (inactive)
14,COc1ccc2c(c1)CC(C(=O)Nc1ccc(-c3cn[nH]c3)cc1OC(C)CN(C)C)CO2 (centres undefined),13.3% (inactive)
15,CC1CCC2C(=O)N(c3cccc(Cl)c3)C(=O)C2C1 (centres undefined),8.52% (inactive)
16,N#C/C(=C\c1ccc(-c2ccc(S(N)(=O)=O)cc2)o1)C(N)=O,3.71% (inactive)
17,N=C1/C(=C\c2ccc([N+](=O)[O-])o2)C(=O)N=C2SC(N3CCOCC3)=NN12,74.2% (active)
18,c1cc2c(cc1CN1CCN(C3CCCC3)CC1)OCO2,62.8% (active)
19,CC(C)c1c(O)nc(SCC(=O)NC(C)(C)C)[nH]c1=O,9.94% (inactive)
20,CCOc1cc(CN2CCC(C(=O)NCCc3ccccc3)CC2)ccc1O,-1.67% (inactive)
21,N#Cc1ccc(OCC(=O)Nc2nc(-c3ccccn3)cs2)cc1,64.9% (active)
22,Cc1ccc2c(c1)-c1onc(C(=O)Nc3ccc(Cl)cn3)c1CO2,12.1% (inactive)
